{
  "source": "PubChem BioAssay AID686978",
  "about": "(National Center for Advancing Translational Sciences (NCATS), 2013)",
  "note": "Several values for one entry are separate records, joined by “and”; a condition that tells them apart may be missing. Equal entries are not always repeated. The campaign covered roughly 420,000 compounds. About 64,000 (15%) were called active. Another 27% or so got no clear call; they are omitted. Calls follow the shape of the dose curve; as a rule, active = well fitted inhibition curve with a large enough effect; inconclusive = small, poorly fitted or top-dose-only effect; inactive = flat fitted curve, though single readings scatter. Not all results are given here. A call without a number means that no potency is given here. Peptide text beside a SMILES is read from it. * marks the point of attachment. Bz = O=C(c1ccccc1)*",
  "data": [
    {"experiment": "qHTS for Inhibitors of human tyrosyl-DNA phosphodiesterase 1 (TDP1): qHTS in cells in absence of CPT; also: nearly all actives have a fitted effect of over 55% in size; also: potency is read from the fitted curve at half-maximal effect", "conditions": "DT40 Tdp1-/- hTDP1 cells, no CPT, ATP luminescence, 48 h; activity change, negative = growth inhibition: at 46.2 µM (top of the series)", "in_short": "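Compound effects on proliferation are scored in DT40 Tdp1-/-;hTDP1 cells in the absence of CPT. ATP levels (CellTiter-Glo luminescence) are recorded after a ≥48 hr, 37 °C incubation.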", "values": [
      {"smiles": "CCC(=O)/C(=C(/O)c1ccccc1)c1nc2ccccc2[nH]1", "Potency": "inactive"},
      {"smiles": "COC(=O)c1ccc(CNC(=O)Cn2cc(C)c(=O)[nH]c2=O)cc1", "Potency": "inactive"},
      {"smiles": "CC(=O)Nc1ccc(OCCC[n+]2cccc(C(=O)[O-])c2)cc1", "Potency": "inactive"},
      {"smiles": "CSc1ccc(NC(=O)/C=C/C(=O)O)cc1", "Potency": "inactive"},
      {"smiles": "CCOc1c(Nc2cccc(Cl)c2)c(=O)c1=O", "Potency": "inactive"},
      {"smiles": "Cn1cnnc1SCC(=O)Nc1ccc(N2CCOCC2)cc1", "Potency": "inactive"},
      {"smiles": "Cc1[nH]c2ccccc2c1C(=O)CSCC(=O)O", "Potency": "inactive"},
      {"smiles": "CCn1c(SCc2ccccc2)nc2c(c1=O)SCC2", "Potency": "inactive"},
      {"smiles": "Cc1ccsc1C(=O)NNC(=O)COc1ccc(Br)cc1", "Potency": "inactive"},
      {"smiles": "CN(C(=O)C1CCOC1)c1nnc(-c2cccnc2)s1", "note": "(stereo not drawn)", "Potency": "inactive"},
      {"smiles": "CC(C)(CNC(=O)CNC(=O)C1CCCCC1)N1CCOCC1", "Potency": "inactive"},
      {"smiles": "COc1ccc(OCC(=O)N2CCN(C(=O)COc3ccccc3)CC2)cc1", "Potency": "inactive"},
      {"smiles": "CCOC(=O)c1ccc[n+](CC(=O)Nc2ccccc2OC(F)F)c1", "Potency": "inactive"},
      {"smiles": "O=C(CNC(=O)[C@@H]1Cc2ccccc2CN1)NC1CCCCC1", "Potency": "inactive"},
      {"smiles": "COc1ccc(CCNC(=O)CSCc2ccc(Br)cc2)cc1OC", "Potency": "inactive"},
      {"smiles": "COc1ccc(N(C)S(=O)(=O)c2cccc3nsnc23)cc1", "Potency": "inactive"},
      {"smiles": "O=S(=O)(c1ccc(Cl)cc1)c1nc(-c2ccco2)oc1N1CCCCC1", "Potency": "23.1 µM (active)"},
      {"smiles": "COc1nc(NC2CCCCC2)nc(N2CCCCCC2)n1", "Potency": "12.6 µM (active)"},
      {"smiles": "CCCCNC(=O)C1CCC(CNS(=O)(=O)c2ccc(NC(C)=O)cc2)CC1", "note": "(stereo not drawn)", "Potency": "inactive"},
      {"smiles": "COc1ccccc1N1CCN(C(=O)c2ccc(NC3=NC4CS(=O)(=O)CC4S3)cc2)CC1", "note": "(stereo not drawn)", "Potency": "inactive"},
      {"smiles": "CCCOP(=O)(c1ccc(N(C)C)cc1)C(O)c1cc(OC)c(OC)c(OC)c1", "note": "(stereo not drawn)", "Potency": "inactive"},
      {"smiles": "O=[N+]([O-])c1ccccc1NCc1ccccc1Cl", "Potency": "inactive"},
      {"smiles": "COC(=O)c1cc(CNC(=O)CC(C)c2ccccc2)ccc1OC", "note": "(stereo not drawn)", "Potency": "inactive"},
      {"smiles": "Cc1ccc(-n2nc3c(c2NC(=O)c2ccc4c(c2)OCO4)CSC3)c(C)c1", "Potency": "inactive"},
      {"smiles": "CC1CN(S(=O)(=O)c2cccc(C(F)(F)F)c2)CN1C(=O)N1CCOCC1", "note": "(stereo not drawn)", "Potency": "inactive"},
      {"smiles": "CC(=O)Nc1cc(C(=O)N2CCc3c(Cl)cccc3C2)cc2ncn(CCc3ccccn3)c12", "Potency": "inactive"},
      {"smiles": "Cc1ccc(OCc2n[nH]c(=S)n2-c2ccccc2)cc1", "Potency": "inactive"},
      {"smiles": "O=c1cc(-c2ccccc2)[nH]c2cc(F)ccc12", "Potency": "1.03 µM (active)"},
      {"smiles": "COc1cc2[nH]c(O)c(C=O)c2cc1OC", "Potency": "inactive"},
      {"smiles": "CC(C)c1nnc(NC(=O)C2CC(=O)N(CCc3ccc(F)cc3)C2)s1", "note": "(stereo not drawn)", "Potency": "inactive"},
      {"smiles": "Oc1cccc2ccc(/C=C/c3ccc(Br)s3)nc12", "Potency": "0.082 µM (active)"},
      {"smiles": "O=C(COC(=O)c1ccc(Br)o1)NC12CC3CC(CC(C3)C1)C2", "Potency": "inactive"},
      {"smiles": "CC1CCN(S(=O)(=O)c2ccc(S(=O)(=O)NCc3cccnc3)cc2)CC1", "Potency": "inactive"},
      {"smiles": "CCOC(=O)N1CCN(C(=O)c2ccc3c(c2)N(Cc2ccc(C)cc2)CCS3)CC1", "Potency": "23.1 µM (active)"},
      {"smiles": "C/C(=N/NC(=O)c1ccncc1)c1ccc2c(c1)OCO2", "Potency": "inactive"},
      {"smiles": "CS(=O)(=O)N1CCC2(CCN(c3ccncc3)CC2)CC1", "Potency": "inactive"},
      {"smiles": "O=C(c1ccc(F)cc1)C1CCN(CCCCc2ccccc2)CC1", "Potency": "26.6 µM (active)"},
      {"smiles": "CCCCNC(=O)CSc1nc2n[nH]c(C)c2c(=N)n1-c1cccc(Cl)c1C", "Potency": "20.6 µM (active) and 9.2 µM (active)"},
      {"smiles": "O=C(CSc1nc2ccccc2c(=O)n1-c1ccccc1F)N1CCOCC1", "Potency": "inactive"},
      {"smiles": "Cc1ccc(S(=O)(=O)N2CCN(C(=O)c3ccc(-n4cncn4)c([N+](=O)[O-])c3)CC2)cc1", "Potency": "inactive"},
      {"smiles": "CN(C)S(=O)(=O)c1ccc(N2CCCC2=O)c([N+](=O)[O-])c1", "Potency": "inactive"},
      {"smiles": "COc1ccc(S(=O)(=O)NC(=O)C2(C)CCN2C(=O)COc2ccc(Cl)cc2)cc1", "note": "(stereo not drawn)", "Potency": "inactive"},
      {"smiles": "COc1ccc(CNC(=O)CCN2C(=O)c3ccccc3C2=O)cc1", "Potency": "inactive"},
      {"smiles": "CCOC(=O)c1ccccc1NC(=O)COC(=O)CCC(=O)N1CCOCC1", "Potency": "inactive"},
      {"smiles": "CCCSc1nc2[nH]ncc2c(=O)[nH]1", "Potency": "inactive"},
      {"smiles": "CC(=O)c1cccc(Nc2ccc3cc(S(=O)(=O)N4CCC(C)CC4)ccc3n2)c1", "Potency": "16.4 µM (active)"},
      {"smiles": "CC(=O)N1CCc2ccc(N)cc21", "Potency": "inactive"},
      {"smiles": "O=C(COc1ccc2oc3c(c2c1)CCCC3)Nc1ccccn1", "Potency": "inactive"},
      {"smiles": "CC(NS(=O)(=O)c1ccccc1)c1n[nH]c(=S)n1-c1ccccc1", "note": "(stereo not drawn)", "Potency": "inactive"},
      {"smiles": "COc1ccc(CN2CCCCC2C)cc1OC", "note": "(stereo not drawn)", "Potency": "inactive"},
      {"smiles": "CCn1cc(C(=O)NCCO)c(=O)c2cc(F)c(N3CCN(C)CC3)cc21", "Potency": "inactive"},
      {"smiles": "CC1(C)Oc2ccc3ccc(=O)oc3c2/C(=C/NCCO)C1=O", "Potency": "inactive"},
      {"smiles": "CC(=O)N1c2ccc(S(=O)(=O)N3CCC(C(=O)N4CCN(c5ccccc5)CC4)CC3)cc2CC1C", "note": "(stereo not drawn)", "Potency": "20.6 µM (active)"},
      {"smiles": "COc1cc(NS(=O)(=O)c2ccc(NC(C)=O)cc2)cc(OC)c1", "Potency": "8.2 µM (active)"},
      {"smiles": "O=C(NC(Cc1ccccc1)C(=O)N1CCCC1C(=O)O)c1ccccc1", "note": "(stereo not drawn) (Bz-Phe-Pro-OH; configuration not given here)", "Potency": "inactive"},
      {"smiles": "C/C(=N\\NC(=O)c1nc(C)cc(C)n1)c1ccccc1", "Potency": "inactive"},
      {"smiles": "COC(=O)c1c(NC(=O)c2cc(=O)c3c(C)cc(C)cc3o2)sc2c1CCCC2", "Potency": "inactive"},
      {"smiles": "CCC1CCCCN1C(=S)Nc1ccc(C(C)=O)cc1", "note": "(stereo not drawn)", "Potency": "inactive"},
      {"smiles": "CO/N=C(\\C(=O)N[C@@H]1C(=O)N2C(C(=O)O)=C(COC(C)=O)CS[C@H]12)c1csc(N)n1", "note": "(stereo in doubt)", "Potency": "inactive"},
      {"smiles": "OC(c1ccccc1)(c1ccccc1)C1CCN(CCCOc2ccccc2)CC1", "Potency": "16.4 µM (active)"},
      {"smiles": "CC(=O)Nc1nc2c(s1)C(=O)NCC(C)(C)C2", "Potency": "inactive"},
      {"smiles": "CCOC(=O)C(NC(=O)CC(C)C)(Nc1sc2c(c1C(N)=O)CCCC2)C(F)(F)F", "note": "(stereo not drawn)", "Potency": "inactive"},
      {"smiles": "CNc1ccc(-c2nc(-c3ccccc3C)no2)cc1[N+](=O)[O-]", "Potency": "inactive"},
      {"smiles": "COc1cccc(NC(=O)N(Cc2cn(C)c3ccccc23)C2CCCCCC2)c1", "Potency": "5.8 µM (active)"},
      {"smiles": "COc1cccc2c1OCC(C(=O)NCc1ccc(Cl)cc1Cl)=C2", "Potency": "inactive"},
      {"smiles": "O=c1c2[nH]c3ccc(Cl)cc3c2ncn1Cc1ccccn1", "Potency": "inactive"},
      {"smiles": "CN(C)c1ccc(-c2nnc(-c3cccnc3)o2)cc1", "Potency": "inactive"},
      {"smiles": "CC(C)C(=O)Nc1c2c(nn1-c1ccccc1)CSC2", "Potency": "inactive"}
    ]}
  ]
}
